# Source: paper PMC7862700, “An all-to-all approach to the identification of sequence-specific readers for epigenetic DNA modifications on cytosine”
# Experiments:
# Experiment in all cases: DAPPL (digital affinity profiling via proximity ligation, sequencing); 10 mM Tris-HCl pH 7.5, 50 mM NaCl, 1 mM DTT, 4% glycerol, room temperature, 30 min; GST-TFs on glutathione beads, 16-mer random dsDNA library, 0.1% formaldehyde crosslink after washing; high values mean tight binding
# [1] = biological target: T1, FEV (Homo sapiens, UniProt Q99581 1-238); conditions: protein: recombinant; tags: N-terminal GST; dsDNA, one strand shown
# T1 sequence: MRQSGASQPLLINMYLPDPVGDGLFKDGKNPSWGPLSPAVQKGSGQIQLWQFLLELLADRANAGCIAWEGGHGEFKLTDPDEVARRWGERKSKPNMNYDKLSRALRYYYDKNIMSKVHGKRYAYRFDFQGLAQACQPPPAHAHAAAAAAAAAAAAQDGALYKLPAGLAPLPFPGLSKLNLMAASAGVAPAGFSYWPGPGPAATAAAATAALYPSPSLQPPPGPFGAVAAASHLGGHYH
# Summary of the method: (§1)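 Binding signal is each hexamer's read frequency for a factor divided by its frequency in the tag-only sample. The factors were GST-fused human transcription factors from yeast, captured on glutathione beads, DNA-barcoded and pooled with that sample. Pools were incubated with 200 nmole of a random double-stranded 16-mer DNA library in Tris/NaCl/DTT/glycerol buffer at room temperature for 30 min, then washed, crosslinked with 0.1% formaldehyde, proximity-ligated with BsaI/T4 ligase (1 h, 37 °C), PCR-amplified and sequenced on an Illumina NextSeq500.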
# [2] = biological target: ETV5 (Homo sapiens, UniProt P41161 1-510); conditions: protein: recombinant; tags: N-terminal GST; dsDNA, one strand shown
# Sequence of ETV5 (P41161 whole entry): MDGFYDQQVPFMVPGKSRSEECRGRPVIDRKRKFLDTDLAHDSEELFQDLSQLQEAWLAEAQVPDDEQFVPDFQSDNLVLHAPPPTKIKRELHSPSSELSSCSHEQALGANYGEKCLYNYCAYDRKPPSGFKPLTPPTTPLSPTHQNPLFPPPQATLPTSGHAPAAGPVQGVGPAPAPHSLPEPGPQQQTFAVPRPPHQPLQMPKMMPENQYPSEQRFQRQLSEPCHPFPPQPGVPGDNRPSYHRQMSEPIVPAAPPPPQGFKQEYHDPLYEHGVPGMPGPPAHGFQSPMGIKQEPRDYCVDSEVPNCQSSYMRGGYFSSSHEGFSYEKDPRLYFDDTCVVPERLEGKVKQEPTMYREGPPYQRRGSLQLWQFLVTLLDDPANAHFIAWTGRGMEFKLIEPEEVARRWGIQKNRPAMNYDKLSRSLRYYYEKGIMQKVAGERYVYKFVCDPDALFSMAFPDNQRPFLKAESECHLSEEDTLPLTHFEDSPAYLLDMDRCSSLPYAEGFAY
# Summary of the method: as §1
# [3] = biological target: HSF1 (Homo sapiens, UniProt Q00613 1-529); conditions: protein: recombinant; tags: N-terminal GST; chain copies: 3; dsDNA, one strand shown
# Sequence of HSF1 (Q00613 whole entry): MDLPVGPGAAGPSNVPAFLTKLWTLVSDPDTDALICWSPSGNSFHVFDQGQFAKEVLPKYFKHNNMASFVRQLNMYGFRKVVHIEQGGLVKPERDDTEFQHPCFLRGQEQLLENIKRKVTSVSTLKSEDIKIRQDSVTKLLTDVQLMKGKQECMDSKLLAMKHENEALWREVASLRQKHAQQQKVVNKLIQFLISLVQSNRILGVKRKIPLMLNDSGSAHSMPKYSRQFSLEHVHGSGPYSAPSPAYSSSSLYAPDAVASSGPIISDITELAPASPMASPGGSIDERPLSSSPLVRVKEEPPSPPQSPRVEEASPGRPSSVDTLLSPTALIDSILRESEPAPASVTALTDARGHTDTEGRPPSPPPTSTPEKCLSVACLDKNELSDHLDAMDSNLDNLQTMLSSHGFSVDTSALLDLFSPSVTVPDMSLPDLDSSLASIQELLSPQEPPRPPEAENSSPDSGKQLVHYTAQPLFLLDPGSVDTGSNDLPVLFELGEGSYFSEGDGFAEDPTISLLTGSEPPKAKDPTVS
# Summary of the method: as §1
# [4] = biological target: T2, SPIC (Homo sapiens, UniProt Q8N5J4 1-248); conditions: protein: recombinant; tags: N-terminal GST; dsDNA, one strand shown
# T2 sequence: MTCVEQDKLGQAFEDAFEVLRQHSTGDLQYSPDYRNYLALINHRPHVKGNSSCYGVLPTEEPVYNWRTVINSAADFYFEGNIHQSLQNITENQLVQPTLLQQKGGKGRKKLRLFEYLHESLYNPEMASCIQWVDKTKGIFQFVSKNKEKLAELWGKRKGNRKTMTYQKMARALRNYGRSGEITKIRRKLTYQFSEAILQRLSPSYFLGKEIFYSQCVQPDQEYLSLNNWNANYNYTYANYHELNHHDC
# Summary of the method: as §1
# [5] = biological target: ELF4 (Homo sapiens, UniProt Q99607 1-663); conditions: protein: recombinant; tags: N-terminal GST; dsDNA, one strand shown
# Sequence of ELF4 (Q99607 whole entry): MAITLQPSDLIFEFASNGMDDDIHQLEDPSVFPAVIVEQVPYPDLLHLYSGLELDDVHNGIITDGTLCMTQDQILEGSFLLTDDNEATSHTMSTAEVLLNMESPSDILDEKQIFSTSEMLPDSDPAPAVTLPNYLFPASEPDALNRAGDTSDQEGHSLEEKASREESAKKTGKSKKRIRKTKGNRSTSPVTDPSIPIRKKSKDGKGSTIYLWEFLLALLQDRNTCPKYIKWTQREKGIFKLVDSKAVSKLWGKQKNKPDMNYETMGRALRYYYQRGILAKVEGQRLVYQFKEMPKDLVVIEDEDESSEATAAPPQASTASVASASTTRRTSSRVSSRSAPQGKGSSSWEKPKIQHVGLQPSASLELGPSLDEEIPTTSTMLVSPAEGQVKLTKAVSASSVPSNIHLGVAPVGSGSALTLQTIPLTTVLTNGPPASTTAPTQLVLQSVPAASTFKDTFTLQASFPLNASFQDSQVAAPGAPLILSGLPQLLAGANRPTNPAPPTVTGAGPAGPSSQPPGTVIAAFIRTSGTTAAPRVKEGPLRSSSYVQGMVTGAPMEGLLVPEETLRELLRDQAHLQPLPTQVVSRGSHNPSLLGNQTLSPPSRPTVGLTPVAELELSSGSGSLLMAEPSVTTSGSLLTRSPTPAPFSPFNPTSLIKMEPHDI
# Summary of the method: as §1
# [6] = biological target: T3, ELK4 (Homo sapiens, UniProt P28324-2 1-405); conditions: protein: recombinant; tags: N-terminal GST; dsDNA, one strand shown
# T3 sequence: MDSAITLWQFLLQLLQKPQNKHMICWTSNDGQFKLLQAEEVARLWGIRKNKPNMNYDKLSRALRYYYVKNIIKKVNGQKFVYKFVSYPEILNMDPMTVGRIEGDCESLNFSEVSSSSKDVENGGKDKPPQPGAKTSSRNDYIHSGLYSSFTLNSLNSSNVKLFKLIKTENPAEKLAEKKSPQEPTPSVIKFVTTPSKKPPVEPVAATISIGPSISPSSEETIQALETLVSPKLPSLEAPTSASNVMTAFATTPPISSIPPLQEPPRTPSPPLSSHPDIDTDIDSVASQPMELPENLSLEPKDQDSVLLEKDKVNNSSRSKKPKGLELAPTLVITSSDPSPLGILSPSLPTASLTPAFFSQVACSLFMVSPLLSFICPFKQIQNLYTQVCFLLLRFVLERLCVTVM
# Summary of the method: as §1
# [7] = biological target: T4, ETV2 (Homo sapiens, UniProt O00321 1-342); conditions: protein: recombinant; tags: N-terminal GST; dsDNA, one strand shown
# T4 sequence: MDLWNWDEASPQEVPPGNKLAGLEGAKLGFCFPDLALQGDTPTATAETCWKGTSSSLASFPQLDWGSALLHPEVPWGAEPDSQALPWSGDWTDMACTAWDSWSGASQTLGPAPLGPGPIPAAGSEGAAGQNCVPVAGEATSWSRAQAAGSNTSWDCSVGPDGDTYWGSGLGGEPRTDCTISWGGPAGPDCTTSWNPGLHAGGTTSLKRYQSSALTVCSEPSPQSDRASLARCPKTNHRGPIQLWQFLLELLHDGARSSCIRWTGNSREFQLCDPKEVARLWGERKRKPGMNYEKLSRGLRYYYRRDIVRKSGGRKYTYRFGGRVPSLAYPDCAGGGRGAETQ
# Summary of the method: as §1
# [8] = biological target: T5, ELF3 (Homo sapiens, UniProt P78545 1-371); conditions: protein: recombinant; tags: N-terminal GST; dsDNA, one strand shown
# T5 sequence: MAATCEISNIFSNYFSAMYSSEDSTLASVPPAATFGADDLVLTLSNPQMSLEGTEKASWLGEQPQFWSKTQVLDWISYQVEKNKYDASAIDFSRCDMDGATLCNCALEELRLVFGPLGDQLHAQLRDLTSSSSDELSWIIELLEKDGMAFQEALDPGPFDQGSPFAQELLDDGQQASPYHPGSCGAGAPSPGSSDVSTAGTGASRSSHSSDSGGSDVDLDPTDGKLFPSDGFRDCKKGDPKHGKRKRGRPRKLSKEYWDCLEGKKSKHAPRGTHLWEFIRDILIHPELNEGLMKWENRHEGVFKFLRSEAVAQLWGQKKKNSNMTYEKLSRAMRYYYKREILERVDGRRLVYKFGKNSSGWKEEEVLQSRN
# Summary of the method: as §1
# [9] = biological target: CRX (Homo sapiens, UniProt O43186 1-299); conditions: protein: recombinant; tags: N-terminal GST; dsDNA, one strand shown
# Sequence of CRX (O43186 whole entry): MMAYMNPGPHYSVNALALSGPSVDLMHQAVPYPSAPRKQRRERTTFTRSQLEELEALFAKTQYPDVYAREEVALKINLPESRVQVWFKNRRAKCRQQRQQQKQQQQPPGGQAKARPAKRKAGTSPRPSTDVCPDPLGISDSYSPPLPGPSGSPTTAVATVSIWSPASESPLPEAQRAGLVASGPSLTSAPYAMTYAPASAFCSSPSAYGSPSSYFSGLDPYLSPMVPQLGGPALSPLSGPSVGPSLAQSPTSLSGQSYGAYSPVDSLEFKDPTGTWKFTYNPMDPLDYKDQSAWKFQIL
# Summary of the method: as §1
# [10] = biological target: ETV1 (Homo sapiens, UniProt P50549 1-477); conditions: protein: recombinant; tags: N-terminal GST; dsDNA, one strand shown
# Sequence of ETV1 (P50549 whole entry): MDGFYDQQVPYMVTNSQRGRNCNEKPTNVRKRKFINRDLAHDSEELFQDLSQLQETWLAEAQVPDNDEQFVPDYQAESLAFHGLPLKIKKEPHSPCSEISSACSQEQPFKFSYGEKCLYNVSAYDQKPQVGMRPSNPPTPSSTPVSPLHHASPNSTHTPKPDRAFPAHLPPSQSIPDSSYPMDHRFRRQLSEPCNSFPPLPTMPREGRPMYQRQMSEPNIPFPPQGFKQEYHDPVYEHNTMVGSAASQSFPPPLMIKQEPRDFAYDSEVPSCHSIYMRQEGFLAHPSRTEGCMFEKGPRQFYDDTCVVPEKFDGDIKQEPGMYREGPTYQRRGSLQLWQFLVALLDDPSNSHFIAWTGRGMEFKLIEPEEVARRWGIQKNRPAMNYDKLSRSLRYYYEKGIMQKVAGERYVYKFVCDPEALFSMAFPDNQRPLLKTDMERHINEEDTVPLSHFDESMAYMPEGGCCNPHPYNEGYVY
# Summary of the method: as §1
# [11] = biological target: T6, ERF (Homo sapiens, UniProt P50548 1-548); conditions: protein: recombinant; tags: N-terminal GST; dsDNA, one strand shown
# T6 sequence: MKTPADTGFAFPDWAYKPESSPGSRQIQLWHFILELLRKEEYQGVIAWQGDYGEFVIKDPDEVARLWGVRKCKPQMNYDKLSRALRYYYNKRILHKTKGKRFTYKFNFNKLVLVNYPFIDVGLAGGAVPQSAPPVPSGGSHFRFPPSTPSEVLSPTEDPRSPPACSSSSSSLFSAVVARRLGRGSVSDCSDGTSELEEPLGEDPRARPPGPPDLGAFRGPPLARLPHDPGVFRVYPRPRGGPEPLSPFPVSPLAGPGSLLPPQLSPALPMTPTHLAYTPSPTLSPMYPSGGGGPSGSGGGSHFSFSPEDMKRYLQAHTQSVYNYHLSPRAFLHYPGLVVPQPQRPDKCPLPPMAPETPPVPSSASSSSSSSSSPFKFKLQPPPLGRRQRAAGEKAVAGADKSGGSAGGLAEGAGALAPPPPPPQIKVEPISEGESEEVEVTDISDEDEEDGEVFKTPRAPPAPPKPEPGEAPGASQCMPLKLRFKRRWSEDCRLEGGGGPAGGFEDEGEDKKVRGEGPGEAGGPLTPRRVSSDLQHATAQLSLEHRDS
# Summary of the method: as §1
# [12] = biological target: T7, ETV3L (Homo sapiens, UniProt Q6ZN32 1-361); conditions: protein: recombinant; tags: N-terminal GST; dsDNA, one strand shown
# T7 sequence: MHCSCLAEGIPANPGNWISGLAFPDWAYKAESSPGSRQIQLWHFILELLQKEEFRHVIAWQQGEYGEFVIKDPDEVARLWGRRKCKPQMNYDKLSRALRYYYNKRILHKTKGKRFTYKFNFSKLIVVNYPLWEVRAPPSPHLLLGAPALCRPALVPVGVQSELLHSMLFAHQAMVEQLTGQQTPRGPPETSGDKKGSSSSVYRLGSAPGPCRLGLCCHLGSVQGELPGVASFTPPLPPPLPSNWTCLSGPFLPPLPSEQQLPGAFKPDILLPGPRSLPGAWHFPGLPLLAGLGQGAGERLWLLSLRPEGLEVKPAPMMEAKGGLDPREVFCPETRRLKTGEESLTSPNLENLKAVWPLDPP
# Summary of the method: as §1
# [13] = biological target: T8, ETS2 (Homo sapiens, UniProt P15036 1-469); conditions: protein: recombinant; tags: N-terminal GST; dsDNA, one strand shown
# T8 sequence: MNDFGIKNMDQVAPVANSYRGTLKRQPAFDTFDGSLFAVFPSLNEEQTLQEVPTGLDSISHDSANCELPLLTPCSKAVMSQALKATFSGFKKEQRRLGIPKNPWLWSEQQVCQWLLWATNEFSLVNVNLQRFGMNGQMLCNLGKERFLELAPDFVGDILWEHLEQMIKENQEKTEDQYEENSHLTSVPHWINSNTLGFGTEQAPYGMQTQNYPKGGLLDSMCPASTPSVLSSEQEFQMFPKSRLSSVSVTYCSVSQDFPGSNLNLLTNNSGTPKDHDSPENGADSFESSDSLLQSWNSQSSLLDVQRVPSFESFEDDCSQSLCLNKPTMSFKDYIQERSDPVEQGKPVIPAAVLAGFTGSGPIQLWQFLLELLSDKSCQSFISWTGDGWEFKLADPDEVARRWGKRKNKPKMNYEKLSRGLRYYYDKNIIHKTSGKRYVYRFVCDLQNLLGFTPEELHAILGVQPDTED
# Summary of the method: as §1
# [14] = biological target: T9, SPDEF (Homo sapiens, UniProt O95238 1-335); conditions: protein: recombinant; tags: N-terminal GST; dsDNA, one strand shown
# T9 sequence: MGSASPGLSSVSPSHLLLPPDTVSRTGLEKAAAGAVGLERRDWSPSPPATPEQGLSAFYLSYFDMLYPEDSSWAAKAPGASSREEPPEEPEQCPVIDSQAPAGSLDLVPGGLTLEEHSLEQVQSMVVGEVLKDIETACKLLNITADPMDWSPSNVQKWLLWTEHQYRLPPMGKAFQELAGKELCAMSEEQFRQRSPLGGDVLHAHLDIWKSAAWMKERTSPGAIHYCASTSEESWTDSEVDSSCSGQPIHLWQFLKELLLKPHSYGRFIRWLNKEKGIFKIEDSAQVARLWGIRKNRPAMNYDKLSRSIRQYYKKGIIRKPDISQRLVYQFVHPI
# Summary of the method: as §1
# [15] = biological target: T10, ETV7 (Homo sapiens, UniProt Q9Y603 1-341); conditions: protein: recombinant; tags: N-terminal GST; dsDNA, one strand shown
# T10 sequence: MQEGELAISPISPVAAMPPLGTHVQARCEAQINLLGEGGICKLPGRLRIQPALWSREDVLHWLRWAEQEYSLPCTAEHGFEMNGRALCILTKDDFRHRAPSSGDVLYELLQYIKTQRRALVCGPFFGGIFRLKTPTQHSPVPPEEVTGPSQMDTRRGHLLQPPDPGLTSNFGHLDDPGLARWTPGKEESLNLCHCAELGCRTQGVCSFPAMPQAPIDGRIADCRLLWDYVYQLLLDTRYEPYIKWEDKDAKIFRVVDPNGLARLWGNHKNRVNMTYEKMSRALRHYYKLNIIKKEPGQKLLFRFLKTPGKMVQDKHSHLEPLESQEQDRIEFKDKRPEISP
# Summary of the method: as §1
# [16] = biological target: T11, ELF5 (Homo sapiens, UniProt Q9UKW6-2 1-255); conditions: protein: recombinant; tags: N-terminal GST; dsDNA, one strand shown
# T11 sequence: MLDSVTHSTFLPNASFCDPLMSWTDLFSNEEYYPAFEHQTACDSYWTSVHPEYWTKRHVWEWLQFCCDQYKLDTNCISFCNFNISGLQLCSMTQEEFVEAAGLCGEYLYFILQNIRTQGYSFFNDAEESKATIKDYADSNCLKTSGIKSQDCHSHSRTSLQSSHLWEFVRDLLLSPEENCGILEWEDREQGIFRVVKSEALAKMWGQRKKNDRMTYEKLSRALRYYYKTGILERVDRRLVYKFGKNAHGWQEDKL
# Summary of the method: as §1
# [17] = biological target: T12, ETV3 (Homo sapiens, UniProt P41162-2 1-143); conditions: protein: recombinant; tags: N-terminal GST; dsDNA, one strand shown
# T12 sequence: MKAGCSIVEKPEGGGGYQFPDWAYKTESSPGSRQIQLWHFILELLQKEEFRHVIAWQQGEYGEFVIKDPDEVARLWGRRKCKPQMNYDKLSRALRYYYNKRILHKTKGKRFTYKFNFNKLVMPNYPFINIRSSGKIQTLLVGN
# Summary of the method: as §1
# [18] = biological target: ETV6 (Homo sapiens, UniProt P41212 1-452); conditions: protein: recombinant; tags: N-terminal GST; dsDNA, one strand shown
# Sequence of ETV6 (P41212 whole entry): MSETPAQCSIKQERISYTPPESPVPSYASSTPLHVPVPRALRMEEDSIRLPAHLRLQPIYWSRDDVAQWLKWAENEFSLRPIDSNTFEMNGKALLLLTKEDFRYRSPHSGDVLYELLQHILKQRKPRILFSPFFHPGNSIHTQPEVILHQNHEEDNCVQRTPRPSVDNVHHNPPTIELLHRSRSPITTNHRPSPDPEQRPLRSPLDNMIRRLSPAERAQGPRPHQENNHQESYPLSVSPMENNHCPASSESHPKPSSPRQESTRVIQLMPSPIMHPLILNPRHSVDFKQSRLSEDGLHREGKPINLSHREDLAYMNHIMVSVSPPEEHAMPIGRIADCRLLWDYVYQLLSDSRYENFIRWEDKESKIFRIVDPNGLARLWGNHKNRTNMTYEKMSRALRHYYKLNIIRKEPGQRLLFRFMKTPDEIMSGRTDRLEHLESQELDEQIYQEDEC
# Summary of the method: as §1
sequence,measurement,setting,value
TTACAG,binding signal,[1],"1.14 fold enrichment (6-mer frequency, TF over GST control)"
same,binding signal,[2],"1.2 fold enrichment (6-mer frequency, TF over GST control)"
same,binding signal,[3],"1.44 fold enrichment (6-mer frequency, TF over GST control)"
same,binding signal,[4],"1.3 fold enrichment (6-mer frequency, TF over GST control)"
same,binding signal,[5],"1.26 fold enrichment (6-mer frequency, TF over GST control)"
same,binding signal,[6],"1.37 fold enrichment (6-mer frequency, TF over GST control)"
same,binding signal,[7],"1.14 fold enrichment (6-mer frequency, TF over GST control)"
same,binding signal,[8],"1.38 fold enrichment (6-mer frequency, TF over GST control)"
same,binding signal,[9],"1.85 fold enrichment (6-mer frequency, TF over GST control)"
same,binding signal,[10],"1.2 fold enrichment (6-mer frequency, TF over GST control)"
same,binding signal,[11],"1.32 fold enrichment (6-mer frequency, TF over GST control)"
same,binding signal,[12],"1.22 fold enrichment (6-mer frequency, TF over GST control)"
same,binding signal,[13],"1.21 fold enrichment (6-mer frequency, TF over GST control)"
same,binding signal,[14],"1.18 fold enrichment (6-mer frequency, TF over GST control)"
same,binding signal,[15],"1.22 fold enrichment (6-mer frequency, TF over GST control)"
same,binding signal,[16],"1.16 fold enrichment (6-mer frequency, TF over GST control)"
same,binding signal,[17],"1.16 fold enrichment (6-mer frequency, TF over GST control)"
same,binding signal,[18],"1.19 fold enrichment (6-mer frequency, TF over GST control)"
